KB-V1 cytotox – KB-V1 MDR subline cytotoxicity; KB-V1 MDR cells viability, CellTiter-Glo, 72 h; Potency, µM (doses to about 46.1 µM), most hits filed as cytotoxic; actives 3.4% (n = 400,000); also: nearly all actives have a fitted effect of over 60% in size
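Cytotoxicity toward P-gp-expressing KB-V1 cells was determined as loss of CellTiter-Glo luminescence after 72 h at 37 degrees C. Compounds were tested in quantitative HTS format across a concentration range, with curves fitted to normalized data.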
HT1080NT lethal – kills 2HG-producing HT-1080-NT fibrosarcoma cells | HT-1080-NT fibrosarcoma viability, CellTiter-Glo ATP luminescence, 48 h | actives 1.6% (n = 360,000) | AID 686970 | Potency, µM (highest dose often 46.1 µM), for inactives: top-dose activity, negative = less viability, most hits filed as cytotoxic;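 also: NT is the 2HG producing partner of a matched IDH1 knockdown line; 0% = DMSO-treated cells and -100% = media-only wells without cells; nearly all actives have a fitted effect of over 55% in size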
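Compounds were tested in concentration-response format on HT-1080-NT cells for 48 hours at 37 degrees C. Cell viability came from CellTiter-Glo luminescence; curves were classified by r2, response magnitude and activity.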
HT1080 IDH1KD tx – HT-1080 IDH1 knockdown cell toxicity (counter line) | Potency, µM (series often up to 46.1 µM), without a hit: at the highest dose activity, negative = toxicity, most hits filed as cytotoxic | actives 2% (n = 360,000) | HT-1080 IDH1 knockdown viability, ATP luminescence, 48 h;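 also: 0% = DMSO wells and -100% = cell-free medium wells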
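Using the IDH1-knockdown HT-1080 line run in the same batch and compound series as the NT line, viability after 48 h at 37 °C was determined by CellTiter-Glo luminescence and expressed as % activity.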
TDP1 cell noCPT – qHTS for Inhibitors of human tyrosyl-DNA phosphodiesterase 1 (TDP1): qHTS in cells in absence of CPT. DT40 Tdp1-/- hTDP1 cells, no CPT, ATP luminescence, 48 h. Potency, µM (highest dose often 46.2 µM), without a hit: at the top dose activity change, negative = growth inhibition, most hits filed as inhibitors. actives 15% (n = 420,000). AID 686978, 2013; also: nearly all actives have a fitted effect of over 55% in size
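A cellular qHTS used chicken DT40 cells lacking endogenous Tdp1 but carrying stably transfected human TDP1. Compounds were applied without camptothecin, and cell growth kinetics were judged by ATP-dependent luminescence after ≥48 hr.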
TDP1 cell CPT – DT40-hTDP1 cell growth loss with CPT. Potency, µM (series often up to 46.2 µM), without a hit: at the highest dose activity change, negative = growth inhibition, usual class: inhibitors. chicken DT40 Tdp1-/-;hTDP1 cells + 20 nM CPT, ATP luminescence, 48 h. AID 686979. actives 12% (n = 420,000); also: nearly all actives have a fitted effect of over 55% in size
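Chicken DT40 Tdp1-/- cells stably complemented with human TDP1 were seeded at 400 cells/well in medium containing 20 nM camptothecin, exposed to pin-transferred compounds, and grown at 37 °C for at least 48 hr. Viability was read as ATP luminescence.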
KB-3-1 tox – kills parental KB-3-1 adenocarcinoma cells. KB-3-1 viability, CellTiter-Glo ATP luminescence, 72 h. Potency, µM (highest dose often 46.1 µM), hits mostly cytotoxic. actives 1.4% (n = 400,000); also: nearly all actives have a fitted effect of over 60% in size
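Using CellTiter-Glo luminescence, growth of non-resistant KB-3-1 adenocarcinoma cells is assessed 72 h after pin-tool compound addition at 37 °C. Normalized responses across the concentration series yield fitted curves.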
Active calls of the source: *; i = inactive; ? = inconclusive; / = no result given. Compounds with a hit are over-represented: about 19% of the library has one in this group of screens. Calls follow the shape of the dose curve; as a rule, active = well fitted curve in the direction sought with a large enough effect; inconclusive = small, poorly fitted or top-dose-only effect, or another doubt; inactive = no such curve, though single readings can be large; an effect the other way counts as inactive or inconclusive. Unless noted, % is scaled to controls: 0 for no effect and ±100 for the full control effect; potency is read from the fitted curve at half-maximal effect.

SMILES | KB-V1 cytotox | HT1080NT lethal | HT1080 IDH1KD tx | TDP1 cell noCPT | TDP1 cell CPT | KB-3-1 tox
Cc1cc2nc(-c3ccco3)c(CC(C)(C)C)n2c(C)c1Br | ? | 0.7% | -5.4% | 23.1µM* | 23.1µM* | i
COc1ccc(S(=O)(=O)N2CCCC(c3cc(C(=O)NCc4cccnc4)no3)C2)cc1 (stereo unspecified) | i | ? | 0.1% | ? | 23.1µM* | i
COc1ccc(CNC(=O)C2CCN(S(=O)(=O)c3ccc4c(c3)CC(C)N4C(C)=O)CC2)cc1 (stereo unspecified) | i | -17.1% | -9.3% | -23.4% | -11.4% | i
Cc1cccc(N2CCN(CCCNC(=O)c3nnc(Cc4c(F)cccc4Cl)o3)CC2C)c1 (stereo unspecified) | i | / | / | ? | 23.1µM* | i
COc1cc(C=CC(=O)N2CCN(CC(=O)N3CCCC3)CC2)cc(OC)c1OC | i | -2.3% | 12.1% | -26.0% | 11.8% | i
O=C(CSc1nnc(-c2cccs2)o1)Oc1ccc(Cl)cc1 | i | / | / | -4.2% | -2.4% | i
FC(F)(F)c1ccc(CN2C[C@@H]3C(c4ccc(Cl)nc4)C4(c5cccnc5)CC3(C4)[C@H]2c2ccccc2)cc1 (stereo partly specified) | ? | ? | ? | 16.4µM* | ? | 14.6µM*
Cc1ccccc1CN(C)C(=O)COC(=O)c1ccc2[nH]c(C)c(C)c2c1 | ? | 2.6% | -0.7% | ? | 16.4µM* | i
CCOc1ccc2[nH]c3c(NCCO)ncnc3c2c1 | ? | -10.2% | -6.2% | 0.8% | -13.9% | i
CCOC(=O)c1c(NC(=O)CS(=O)(=O)c2ccc(C)cc2)sc2c1CCCCC2 | i | / | / | ? | ? | i
O=[N+]([O-])c1cccc(-n2nnnc2CNCc2ccccc2)c1 | i | 2.6% | 9.7% | -15.9% | 1.1% | i
O=c1[nH]c2ccc(NCc3ccc(-c4ccc(F)cc4)o3)cc2[nH]1 | i | / | / | -13.4% | -22.7% | i
CSc1ccc(/C=C/C(=O)c2ccc(NC(C)=O)cc2)cc1 | i | -19.7% | -25.7% | 20.6µM* | 16.4µM* | ?
CCc1ccc(NC(=O)Cn2c(=O)n(Cc3nc(-c4ccccc4)no3)c(=O)c3cc4c(cc32)OCO4)cc1 | i | / | / | -21.5% | -0.9% | i
COc1ccc(C(=O)C2CCCN(Cc3ccc4c(c3)OCCO4)C2)cc1F (stereo unspecified) | i | -10.5% | -6.3% | -21.4% | ? | i
N#Cc1ccc(-c2ccc(OCC(O)CN3CCCCC3)cc2)cc1 (stereo unspecified) | i | -4.1% | ? | ? | 23.1µM* | i
CCOC(=O)c1ccccc1NC(=O)c1c2c(nc3ccccc13)C(=O)N(C1CCCCC1)C2 | i | / | / | -16.9% | -14.9% | i
O=C(CN(c1ccccc1)S(=O)(=O)c1ccccc1)NCCSc1nc2ccccc2s1 | ? | -5.1% | -4.2% | 18.4µM* | ? | i
COc1ccccc1-c1nc(S(=O)(=O)c2ccccc2)c(N2CCC(C)CC2)o1 | i | / | / | 3.66µM* | 23.1µM* | i
CCOc1ccc(NC(=O)Cn2nnc(C(=O)OC)c2C(=O)OC)cc1 | i | / | / | -5.8% | 12.0% | i
Cc1ccc(C(=O)COC(=O)c2cc(-c3ccc(Cl)cc3)nc3ccccc23)cc1 | i | / | / | 20.6µM* | 10.3µM* | i
CCOCCCn1c(C)nc2c[n+](CC(=O)c3ccc4ccccc4c3)cc(Br)c21 | i | -2.9% | 0.1% | 2.59µM* | 2.31µM* | ?
CC(Sc1nc(N(C)C)nc(N2CCOCC2)n1)C(=O)Nc1ccccc1 (stereo unspecified) | i | 2.9% | 2.3% | 7.31µM* | -26.2% | i
OCCCNc1ncnc2[nH]ncc12 | i | 3.4% | 2.6% | 1.3% | 5.1% | i
CCOc1cccc(C2c3[nH]c4ccccc4c3CCN2C(=O)c2ccccc2F)c1 (stereo unspecified) | / | / | / | 16.4µM* | ? | /
SMILES | KB-V1 cytotox | HT1080NT lethal | HT1080 IDH1KD tx | TDP1 cell noCPT | TDP1 cell CPT | KB-3-1 tox
Cc1oc(-c2cccc(Cl)c2)nc1CN1CCC(C(=O)NCc2ccc(F)cc2)CC1 | i | / | / | 14.6µM* | ? | i
COc1ccc(NC(=O)C2(C)Cc3c(-c4cccc(NC(C)=O)c4)ccnc3O2)cn1 (stereo unspecified) | i | ? | ? | 1.46µM* | 0.731µM* | 2.06µM*
Cc1ccc(-c2n[nH]c3c2C(c2cccs2)N(c2ccc(Cl)cc2)C3=O)cc1 (stereo unspecified) | i | / | / | ? | 16.4µM* | ?
CCN1CCN(c2ccc(N3CCN(C(=O)c4ccc(Br)o4)CC3)nn2)CC1 | i | -2.3% | 11.4% | -29.4% | ? | i
CC1CCc2[nH]c3ccc(C(=O)N(C)CC(=O)Nc4ccccc4Cl)cc3c2C1 (stereo unspecified) | ? | -0.3% | -20.7% | 14.6µM* | ? | i
Cc1ccc(NC(=O)COc2ccc3oc4c(c3c2)CCCC4)c(C)c1 | ? | / | / | ? | ? | i
COc1ccc(N2CC(C(=O)N3CCN(c4ccccc4OC)CC3)CC2=O)cc1 (stereo unspecified) | i | 1.4% | -1.6% | -28.1% | -19.3% | i
CCOC(=O)[C@H]1[C@H]2COc3ccc(Cl)cc3[C@@H]2N2C(=O)c3ccc(Cl)cc3NC(=O)[C@@]12C | i | ? | -24.0% | 18.4µM* | ? | ?
CCN1C(=NCCCOC(C)C)N[C@@H](CCc2ccccc2)[C@H](C(=O)NCCCOC(C)C)[C@H]1C | i | -21.5% | -17.2% | 1.64µM* | 1.84µM* | ?
Clc1ccc2c(c1)C(C1=NCCN1)c1ccccc1CS2 (stereo unspecified) | 10.3µM* | 1.16µM* | 1.46µM* | 5.8µM* | 6.51µM* | 0.92µM*
N#CCOC(=O)C1CCN(S(=O)(=O)c2ccc3c(c2)OCCO3)CC1 | i | 8.2% | 9.3% | 1.6% | 3.8% | i
CCn1cc(/C=N/NC(=O)c2cc3c(ccc4ccccc43)o2)c2ccccc21 | 18.4µM* | -23.8% | -25.7% | ? | ? | ?
CC(=O)N1CCN(S(=O)(=O)c2cccc(C(=O)Nc3ccc(F)c(F)c3)c2)CC1 | i | -5.3% | -8.9% | ? | ? | ?
Cc1ccc(C([O-])=C(C(=S)NCc2ccccc2)[n+]2cccc(CO)c2)cc1[N+](=O)[O-] | i | 0.9% | 0.3% | / | -0.4% | i
C[C@H](c1ccccc1)N1C[C@@H](COCc2ccccc2)Oc2cc(N3CC[C@@H](O)C3)ccc2S1(=O)=O | ? | ? | ? | 23.1µM* | 20.6µM* | i
O=C(Nc1ccc(Cl)cc1)OCCN1CCOCC1 | i | 9.9% | 5.7% | -28.8% | -3.6% | i
CCC(C)Oc1cccc(C(=O)Nc2ccccc2N2CCOCC2)c1 (stereo unspecified) | i | 0.8% | -0.4% | 18.4µM* | ? | i

Screens as filed in PubChem BioAssay.
